# SSB-PriA inh: inhibitors of Klebsiella pneumoniae PriA binding to SSB C-terminal tail, primary screen, biochemical, AlphaScreen; inhibition, % at 33 µM; actives 0.6% (n = 430,000); AlphaScreen SSBct-PriA binding, biotinylated peptide; PriA–SSB C-terminal tail interaction (Klebsiella pneumoniae); in the data active = inhibition mostly above about 37%, no sharp cut-off; inactive = mostly below about 20%
# UGM FP inh: M. tuberculosis UGM enzyme inhibitors, primary screen, biochemical, fluorescence polarization, single point; purified UGM, fluorescence polarization probe displacement; UDP-galactopyranose mutase (Mycobacterium tuberculosis (strain ATCC 25618 / H37Rv)), …; actives 0.06% (n = 320,000); inhibition, % at 10 µM; in the data active = inhibition above about 10%, passing the limit was not always enough; inconclusive = no clear call, values can overlap the other calls
# PrPC surface inh: inhibitors of human cell surface prion protein PrPC, primary screen, cell-based, TR-FRET | inhibition, % at 13.8 µM | Major prion protein (Homo sapiens), P04156 | actives 0.43% (n = 370,000) | TR-FRET read-out; in the data active = inhibition above about 24%
# FadD28 binding: inhibitors of FadD28 bisubstrate probe binding, primary screen, biochemical, fluorescence polarization, single point. Mycobacterium tuberculosis FadD28 fatty-acid-AMP ligase. inhibition, % at 12.5 µM. actives 0.22% (n = 360,000); in the data active = inhibition above about 8.5%, passing the limit was not always enough; inconclusive = no clear call, values can overlap the other calls
# Rv3671c inh: Rv3671c serine protease inhibitors, primary screen, biochemical, fluorescence polarization, M. tuberculosis H37Rv. P9WHR9. inhibition, % at 5.96 µM. actives 0.048% (n = 320,000); in the data active = inhibition above about 38%;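 note: extracellular domain of Rv3671c used as enzyme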
# Target sequence (P9WHR9 whole entry, looked up, the tested form may be a part): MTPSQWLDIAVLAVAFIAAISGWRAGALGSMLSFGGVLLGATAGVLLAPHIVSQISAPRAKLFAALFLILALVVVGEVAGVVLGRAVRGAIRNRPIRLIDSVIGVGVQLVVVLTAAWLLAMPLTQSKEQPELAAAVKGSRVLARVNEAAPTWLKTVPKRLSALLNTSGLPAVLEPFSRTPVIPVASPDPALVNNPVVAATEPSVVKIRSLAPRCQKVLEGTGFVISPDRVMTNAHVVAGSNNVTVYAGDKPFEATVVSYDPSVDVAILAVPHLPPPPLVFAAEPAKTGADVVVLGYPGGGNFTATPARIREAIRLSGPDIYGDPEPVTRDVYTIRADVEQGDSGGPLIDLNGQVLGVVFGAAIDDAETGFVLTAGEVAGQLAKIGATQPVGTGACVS
# PrP UTR inh: inhibition of PrP 5' UTR reporter expression. cell-based PrP 5' UTR mRNA reporter, plate reader. inhibition, % (concentration not given with the values). actives 0.35% (n = 340,000); in the data active = inhibition above about 52%
# Numbers stand for hits; i = inactive; ? = inconclusive; nt = no result given; + = active, no number; ! = not confirmed by another sample. The list is not random: actives were taken first. Their share in the collection is about 1.2%.
SMILES,SSB-PriA inh,UGM FP inh,PrPC surface inh,FadD28 binding,Rv3671c inh,PrP UTR inh
Cc1ccc(C(=O)Nc2nc(-c3ccccn3)cs2)cc1NC(=O)c1ccco1,i,nt,nt,nt,nt,nt
Cc1nnc2ccc(-c3cccc(NS(=O)(=O)c4cccc([N+](=O)[O-])c4)c3)nn12,i,nt,nt,nt,nt,nt
Cc1ccc(NC(=O)CN2C(=O)S/C(=C\c3cccn3-c3cccc(C(=O)O)c3)C2=O)cc1C,i,i,i,i,i,i
O=C(NCCOc1ccc2nnc(-c3cccc(F)c3)n2n1)c1cccc(C(F)(F)F)c1,i,nt,nt,nt,nt,nt
O=C(c1ccc(Cl)s1)N(CCCn1ccnc1)c1nc2c(F)cccc2s1,38,nt,nt,nt,nt,nt
Nc1nc(-c2ccccn2)cs1,94,nt,nt,nt,nt,nt
Nc1ccccc1Nc1cc(-c2cccc(Cl)c2)nn1-c1ccccc1,58,i,i,i,i,i
CCCN1CCCc2cc(CCNS(=O)(=O)c3ccccc3Br)ccc21,+!,nt,nt,nt,nt,nt
C[C@H](NC(=O)c1cc2c(cn1)[nH]c1ccccc12)C(=O)O,i,i,i,i,nt,i
CCN(CC)c1nc(N)c2c(N)n(-c3ccccc3C)c(=S)c(C#N)c2c1C#N,i,i,i,8.3,i,i
CCCn1c(N)c(C(=O)CSc2nc3ccccc3s2)c(=O)[nH]c1=O,i,i,i,i,i,i
COC(=O)c1c(NC(=O)CN2CCOCC2)sc2c1CCCCC2,i,nt,nt,nt,nt,nt
Cc1nc2ccc3ccccc3c2s1,i,nt,nt,nt,nt,nt
Cn1cccc1C(CNC(=O)c1ccccc1)N1CCc2ccccc2C1 (centres undefined),i,nt,nt,nt,nt,nt
O=C(c1ccc(Br)cc1)c1cc(-c2ccccn2)c(N2CCOCC2)s1,i,i,i,i,i,i
O=C(NN=Cc1c(O)ccc2ccccc12)c1ccc[n+](CCO)c1,41,nt,nt,nt,nt,nt
COc1ccc(NC(=O)CNc2ccccc2N2CCCC2=O)cc1S(=O)(=O)N1CCOCC1,i,i,i,10,i,i
O=C(COc1ccc(F)cc1)Nc1nc(-c2ccccn2)cs1,58,i,i,i,i,i
NC(=O)Cn1cc(C=C2C(=O)NC(=O)NC2=O)c2ccccc21,i,30,i,i,nt,i
Cc1cccc(NC(=O)CN2C(=O)N/C(=C/c3cc(C)n(C(C)C)c3C)C2=O)c1,i,i,i,41.7,i,i
CCc1cc(=O)oc2cc(OCC(=O)NCCCn3ccnc3)ccc12,39,i,i,i,i,i
O=C(COc1ccc(Cl)cc1Cl)NCCn1ccc(-c2ccsc2)n1,i,nt,nt,nt,nt,nt
CCCCn1c(NS(=O)(=O)c2ccccc2)c(S(=O)(=O)c2ccc(C)cc2)c2nc3ccccc3nc21,58,i,i,?,i,i
Oc1ccccc1C(Nc1nccs1)c1ccc2cccnc2c1O (centres undefined),66,i,i,i,i,i
Cc1csc(C(=O)Nc2cnn(C3CCOCC3)c2)c1,i,nt,nt,nt,nt,nt
SMILES,SSB-PriA inh,UGM FP inh,PrPC surface inh,FadD28 binding,Rv3671c inh,PrP UTR inh
CCNC(=O)OC(C)(C)C,i,nt,nt,nt,nt,nt
COc1ccc(-c2cc3c(=O)[nH]nc(SCC(=O)NCc4cccs4)n3n2)cc1OC,i,nt,nt,nt,nt,nt
Cc1ccc(CNC(=O)CN2C(=O)COc3ccc(C)cc32)cc1,38.6,i,i,i,i,i
COc1ccccc1C1NC=C([N+](=O)[O-])C=C1[N+](=O)[O-] (centres undefined),45,i,i,i,i,i
NC(=O)COC(=O)c1ccc(S(=O)(=O)N2CCCCCC2)cc1,i,i,i,i,i,i
CCOc1ccc(CC(=O)Nc2nc(-c3ccccn3)cs2)cc1,58,nt,nt,nt,nt,nt
O=C(CSc1cccc2cccnc12)NC1CCS(=O)(=O)C1 (centres undefined),37,nt,nt,nt,nt,nt
CC[C@@H]1N=C(c2ccccc2)c2cc(Br)ccc2NC1=O,i,nt,nt,nt,nt,nt
CCOC(=O)N1CCN(C(=O)c2ccc3nc(-c4ccccc4)c(-c4ccccc4)nc3c2)CC1,i,i,i,i,i,i

# Screening data deposited in PubChem BioAssay by several laboratories.
